Results taken from PubChem BioAssay AID488969 (Vanderbilt High Throughput Screening Facility, 2010).
The full ranking holds about 110,000 compounds; the median of “z-score” is about -0.1, and the highest 2% start at about 2. This is one part of a sample in which the highest values are shown more often than they occur. Activity calls are given as the source filed them.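 The calls were made as follows: active = z-score in the third read window above 3 or below -3; inactive = the rest.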

What follows are compounds tested against Metabotropic glutamate receptor 8 (Rattus norvegicus) (UniProt P70579) (assay: mGluR8 Gi/Go-coupled signaling modulation – cell-based, rat, thallium flux, HTS, primary screen (AID 488969)). Conditions: HEK293 rat mGluR8, GIRK (G protein-gated inwardly rectifying potassium channel) thallium flux, FluoZin2; at 10 µM; stronger effect = higher value; submaximal glutamate (EC20) added with thallium.
Sequence of Metabotropic glutamate receptor 8 (Rattus norvegicus) (P70579 whole entry, looked up): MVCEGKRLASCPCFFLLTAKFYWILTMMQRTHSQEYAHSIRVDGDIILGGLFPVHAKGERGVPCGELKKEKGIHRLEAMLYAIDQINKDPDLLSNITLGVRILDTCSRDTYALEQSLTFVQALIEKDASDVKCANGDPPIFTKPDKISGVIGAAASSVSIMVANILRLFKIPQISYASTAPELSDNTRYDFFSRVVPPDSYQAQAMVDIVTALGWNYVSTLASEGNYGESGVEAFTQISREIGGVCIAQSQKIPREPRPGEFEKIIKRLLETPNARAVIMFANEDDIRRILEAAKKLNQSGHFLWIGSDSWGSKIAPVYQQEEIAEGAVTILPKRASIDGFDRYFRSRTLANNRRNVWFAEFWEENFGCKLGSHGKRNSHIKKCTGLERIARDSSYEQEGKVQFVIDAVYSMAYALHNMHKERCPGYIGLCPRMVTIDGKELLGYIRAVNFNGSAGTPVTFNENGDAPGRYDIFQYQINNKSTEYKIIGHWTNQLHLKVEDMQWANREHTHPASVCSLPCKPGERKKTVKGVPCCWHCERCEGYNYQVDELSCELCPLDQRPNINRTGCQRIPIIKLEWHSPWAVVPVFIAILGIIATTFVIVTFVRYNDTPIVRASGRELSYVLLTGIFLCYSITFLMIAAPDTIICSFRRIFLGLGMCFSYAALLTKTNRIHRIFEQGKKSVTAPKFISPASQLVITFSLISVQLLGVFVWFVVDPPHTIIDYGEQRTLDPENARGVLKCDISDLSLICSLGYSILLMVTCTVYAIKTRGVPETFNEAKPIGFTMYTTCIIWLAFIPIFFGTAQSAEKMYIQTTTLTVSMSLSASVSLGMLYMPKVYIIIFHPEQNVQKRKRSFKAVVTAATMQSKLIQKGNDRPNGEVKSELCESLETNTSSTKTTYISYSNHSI

| Structure (SMILES) | z-score |
| --- | --- |
| COc1ccc(/C=C/C(=O)NC(=S)Nc2cc3oc4ccccc4c3cc2OC)cc1 | 0.0202 |
| CS(=O)(=O)N1CCN(c2ccc(NC(=O)c3cccnc3Cl)cc2)CC1 | 0.393 |
| CCCCC(=O)Nc1ccc(Br)cc1C(=O)O | -0.24 |
| CCn1c(SCc2ccc([N+](=O)[O-])cc2)nnc1C(C)NC(=O)c1ccc(C)cc1 (stereo not drawn) | -0.256 |
| Cc1cc(N2CCOCC2)n2nc(C)c(-c3ccccc3)c2n1 | 4.01 (active) |
| O=c1c2c(-c3cccs3)csc2ncn1-c1ccccc1 | -0.0624 |
| C/C(=N\NC(=S)Nc1ccc(F)cc1)C1CC1 | -0.155 |
| O=C(CSc1ccccc1)Nc1ccc(N2CCOCC2)cc1 | 0.00596 |
| O=C(c1cnn2c(C(F)(F)F)cc(-c3ccco3)nc12)N1CCCc2ccccc21 | -0.976 |
| Cn1cnnc1SC(C(=O)Nc1ccc(F)cc1)c1ccccc1 (stereo not drawn) | -0.0653 |
| COc1ccccc1CC(=O)N(CCC#N)CCC#N | -0.512 |
| Cc1ccc(C(=O)c2oc3ccccc3c2NC(=O)c2cc(-c3ccccc3O)n[nH]2)cc1 | 0.291 |
| O=S(=O)(Nc1cc(Cl)ccn1)c1ccc(Cl)cc1 | 0.404 |
| COc1ccc(-c2nc(C#N)c(N3CCC(C(N)=O)CC3)o2)cc1 | -0.0894 |
| CCOC(=O)N1CCN(CC(=O)N2c3ccccc3CC2C)CC1 (stereo not drawn) | -0.746 |
| O=C(NCCN1CCCC1)c1ccc2c(=O)n(CCc3ccccc3)c(=O)[nH]c2c1 | 1.17 |
| O=C(O)c1ccccc1NC(=S)NC(NC(=O)c1ccccc1[N+](=O)[O-])C(Cl)(Cl)Cl (stereo not drawn) | -0.103 |
| O=C1CS/C(=N\C(=O)N2c3ccccc3Sc3ccccc32)N1 | 7.66 (active) |
| CC(=O)C1=C(C)NC(SCc2ccc(C#N)cc2)=C(C#N)C1c1ccco1 (stereo not drawn) | 5.85 (active) |
| CNS(=O)(=O)c1ccc(NC(=O)c2nc3nc(C)cc(C(F)F)n3n2)cc1 | -0.548 |
| COc1cccc(NC(=O)COc2ccc(C)cc2)c1 | 4.04 (active) |
| CCOC(=O)CSc1nc(-c2ccc3c(c2)OCO3)ccc1C#N | -0.00752 |
| O=C(Nc1cccc(NC(=O)c2cccs2)c1)c1ccco1 | -0.313 |
| NC(=S)N/N=C/c1ccc(-c2ccc(Cl)c(Cl)c2)o1 | 0.653 |

| Structure (SMILES) | z-score |
| --- | --- |
| CC(C)CCOP(=O)(c1ccc(N(C)C)cc1)C(O)c1ccccn1 (stereo not drawn) | 5.74 (active) |
| O=P(CCNCc1ccco1)(c1ccccc1)c1ccccc1 | 0.267 |
| Cc1cccc(NC(=S)c2nc3ccccc3s2)c1 | 0.84 |
| COc1ccc(C(CC(=O)Nc2ccc(F)cc2)c2ccccc2)cc1 (stereo not drawn) | 1.4 |
| CC1(C)CC(=O)N(CC(=O)O)c2ccccc2S1(=O)=O | -0.22 |
| COc1cc(OC)c(OC)cc1CN(C)C(c1ccccc1)c1nnnn1-c1ccccc1C (stereo not drawn) | 0.0196 |
| S=c1[nH]nc(-c2ccco2)n1/N=C/c1ccccc1Cl | 1.07 |
| O=C(CSc1nc2ccccc2n1CCc1ccccc1)NC1CCS(=O)(=O)C1 (stereo not drawn) | 2.39 |
| CCOc1cc(N2CCOCC2)c(OCC)cc1NC(=O)COC(=O)c1cccc2ccccc12 | -0.0215 |
| O=C(c1ccco1)N1CCN(C(=O)C2CCN(S(=O)(=O)c3cccc4nsnc34)CC2)CC1 | 0.0379 |
| Cc1cc(-c2n[nH]c(=S)n2Cc2ccccc2)cs1 | 0.453 |
| COc1cc(C(=S)N2CCCC2)cc(Cl)c1O | 2.62 |
| CC(CCc1ccccc1)NC(=O)C(Cc1ccccc1)NS(=O)(=O)c1cccs1 (stereo not drawn) | -0.446 |
| CCOC(=O)c1[nH]cnc1C(=O)Nc1ccncc1 | 0.161 |
| Cc1cc(Oc2ccc(C)c(Cl)c2)nc(SCC(=O)c2ccccc2)n1 | -0.36 |
| CC(C)NS(=O)(=O)c1ccc(OCC(=O)Nc2ccc3c(c2)OCO3)c(Cl)c1 | 3.09 (active) |
| O=C(c1ccco1)N1CCN(S(=O)(=O)c2ccc(S(=O)(=O)NC3CC3)cc2)CC1 | -0.31 |
| COc1ccc(CSc2nc(C)cc(=O)[nH]2)cc1Br | -1.02 |
| COC(=O)C1=C(C)NC(=O)NC1c1ccccc1 (stereo not drawn) | -0.341 |
| COc1ccc(/C=C2\CCOC2=O)cc1 | 0.296 |
| O=C(c1cccs1)N(C(=O)c1cccs1)c1ccc(Br)cn1 | 2.26 |
| Cc1ccc(/C=C(\NC(=O)c2ccc(C)cc2)c2nc(=S)[nH][nH]2)cc1 | 0.31 |
| Cc1cc(C(=O)NCC(=O)OCC(=O)N(C(C)C)C(C)C)ccc1[N+](=O)[O-] | -0.0582 |
| O=C(NC1CCCCC1)C12CC3CC(C1)CC(n1cncn1)(C3)C2 | -0.163 |

| Structure (SMILES) | z-score |
| --- | --- |
| Cc1ccc(-c2nnc(SCC(=O)N3CCN(c4ccccc4)CC3)o2)cc1 | -1.07 |
| Cc1cc(C(=O)COc2ncnc3sccc23)c(C)n1C | 2.04 |
| Cc1nc2cc(-c3ccc(Cl)cc3)nn2c(C)c1CCC(=O)NCc1ccco1 | -0.0434 |
| CN1CCN(CC(=O)Nc2c(C(=O)C3CC3)oc3ccccc23)CC1 | -0.346 |
| COc1ccc(OC)c(CN(CCCN2CCOCC2)S(=O)(=O)c2ccc(NC(C)=O)cc2)c1 | -0.129 |
| Cc1ccccc1OCC(=O)NC(=S)Nc1ccc(N2CCOCC2)c(Cl)c1 | 0.328 |
| O=C(NCc1ccc(-c2nc3ccccc3s2)cc1)c1ccco1 | -0.111 |
| COc1ccc(-c2noc(CCC(=O)Nc3cc(Cl)c(OC)cc3OC)n2)cc1 | -0.134 |
| COc1cc(SC)ccc1C(=O)N(C)Cc1ccccc1 | 0.253 |
| CC(=O)Nc1ccc(C(=O)NNC(=O)CCc2ccccc2)cc1 | -0.185 |
| COc1cccc(N(CC(=O)NCc2cccnc2)S(C)(=O)=O)c1 | 3.97 (active) |
| CCOC(=O)c1c(C)oc2c1cc(O)c1ccccc12 | -0.493 |
| COc1ccc(-c2nc(Cn3c(SCc4ccc(F)cc4)nc4ccncc43)c(C)o2)cc1OC | 0.565 |
| CN(C)C(=O)COc1ccc2cc(-c3ccccc3)c(=O)oc2c1 | 2.32 |
| COc1ccc(/C=c2\s/c(=C/C(=O)c3ccc(C)cc3)[nH]c2=O)cc1OC | 0.46 |
| Cc1nnc(NC(=O)c2ccco2)s1 | 3.93 (active) |
| O=C(N1CCOCC1)N1CCN(C(=O)N(c2ccccc2)c2ccccc2)CC1 | -0.217 |
| N#Cc1cc([N+](=O)[O-])cnc1Nc1ccccc1 | -0.521 |
| CCOC(=O)CC(=O)CSc1nc2c(cc1C#N)CCCCC2 | 1.09 |
| CCNC(=S)NS(=O)(=O)c1ccccc1 | -0.195 |
| CCCNC(=O)Cn1cnc2sc(C(=O)N3CCCC(C(=O)OCC)C3)c(C)c2c1=O (stereo not drawn) | -1.05 |
| Cc1cc(C)cc(-n2c(SCC(=O)Nc3cccc(S(=O)(=O)NC4=NCCCCC4)c3)nc3ccccc3c2=O)c1 | -0.139 |
| CCCOc1ccc(N2C(=O)CC(N(CCc3ccc(OC)cc3)C(=O)c3cccc(F)c3)C2=O)cc1 (stereo not drawn) | -0.214 |
| CN1CCN(CCNC(=O)Nc2ccccc2C(F)(F)F)CC1 | -0.464 |

| Structure (SMILES) | z-score |
| --- | --- |
| O=C(CSc1nnnn1-c1cccnc1)Nc1ccc(OCc2ccccc2)cc1 | -0.183 |
| CCNC(=S)N/N=C/c1cc(C)ccc1C | 2.43 |
| CC1CCc2c(C(=O)Nc3nccs3)csc2C1 (stereo not drawn) | -0.208 |
| Cc1sc2ncnc(SCC(=O)NC3CC3)c2c1C | 0.845 |
| CS(=O)(=O)c1ccc2nc(NC(=O)C3C4C=CC(C4)C3C(=O)O)sc2c1 (stereo not drawn) | 4.92 (active) |
| Cc1ccc(N=Nc2c(C)[nH]n(C(N)=S)c2=O)cc1C | -0.217 |
| O=C(NC(=S)N(CCCCO)C1CCCCC1)c1sc2ccccc2c1Cl | 9.88 (active) |
| Cc1nn(C)c(C)c1/C=C1/SC(=S)NC1=O | 0.492 |
| COc1cc(-n2c(C)nc3cc(C(=O)NCCN4CCOCC4)ccc32)cc(OC)c1OC | -0.57 |
| CC(C)(C)c1[nH]nc2c1C(c1ccccc1OC(=O)N1CCOCC1)C(C#N)=C(N)O2 (stereo not drawn) | -2.43 |
| O=C(Nc1nnc(-c2ccc3c(c2)CCCC3)o1)C1COc2ccccc2O1 (stereo not drawn) | 7.22 (active) |
| CCc1ccc2nc(N3C(=O)C(O)=C(C(=O)c4ccco4)C3c3cccs3)sc2c1 (stereo not drawn) | -1.1 |
| CS(=O)(=O)c1ccc(Sc2nc3ccccc3[nH]2)c([N+](=O)[O-])c1 | -0.102 |
| Cc1ccc(OCC(=O)N/N=C\c2ccncc2)c(C)c1 | 1.4 |
| Cc1ccc2nc(-c3ccc(N4C(=N)SC5CS(=O)(=O)CC54)cc3)sc2c1 (stereo not drawn) | 2.09 |
| CC(C)(CO)Nc1nc(N2CCCC2)nc(N2CCCC2)n1 | 2.09 |
| CCOC(=O)CNC(=O)CSc1nc2ncc(Br)cc2[nH]1 | 0.941 |
| CC(C)(C)NC(=O)C(=O)NNC(=O)COc1ccccc1 | 0.182 |
| CCc1nnc(NC(=O)CSc2nc(-c3ccccc3)cc(-c3ccc(OC)cc3)c2C#N)s1 | -0.249 |
| C=CCNC(=O)c1ccc(Cl)cc1Cl | 0.206 |
| Fc1cccc(-n2c(-c3ccco3)nc3nc4ccccc4nc32)c1 | 3.05 (active) |
| C=C(C)C1CC=C(C)/C(=N/NC(=O)COc2ccccc2Cl)C1 (stereo not drawn) | 12.4 (active) |
| S=c1[nH]c2ccc(Cl)cc2[nH]1 | 0.488 |
| O=C(COC(=O)c1cn(-c2ccccc2)nc1-c1ccc(F)cc1)Nc1ncc(Cl)cc1Cl | 0.0446 |

| Structure (SMILES) | z-score |
| --- | --- |
| COc1ccc2[nH]c(=O)c(CN(C(=O)c3ccccn3)c3ccccc3)cc2c1 | -0.101 |
| CN1/C(=C\C(=S)NC(=O)c2ccc([N+](=O)[O-])cc2)C(C)(C)c2ccccc21 | 0.213 |
| COc1ccc(-c2oc3ncn(CCN4CCOCC4)c(=N)c3c2-c2ccc(OC)cc2)cc1 | 2.6 |
| COc1cc(N2C(=O)c3ccccc3C2=O)c(Cl)cc1C(=O)OCC(=O)NCc1ccco1 | 0.165 |
| CC(C)(C)c1ccc(C(=O)NCC(=O)OCC(=O)Nc2ccc3c(c2)OCCO3)cc1 | 0.131 |
| CCOC(=O)c1c(C)[nH]c(C(=O)COC(=O)CNC(=O)c2ccc(Cl)cc2)c1C | 5.97 (active) |
| Cc1ccc2cccc(NC(=S)NC(=O)c3c(Br)cnn3C)c2n1 | 0.727 |
| O=C(CCCn1c(=S)[nH]c2cc3c(cc2c1=O)OCO3)N1CCN(C2CCCCC2)CC1 | -0.008 |
| C=CCN(CC=C)C(=S)NC(=O)c1ccc([N+](=O)[O-])cc1 | 4.84 (active) |
| O=C(CSCCO)Nc1cccc(C(F)(F)F)c1 | 0.657 |
| CCC1(O)CC(C(=O)OC)=NN1C(=O)c1ccccc1 (stereo not drawn) | 0.602 |
| CN1CCN(C(=O)Nc2cccc3ccccc23)CC1 | 3.3 (active) |
| O=C(CN(Cc1ccc2c(c1)OCO2)C(=O)c1cnsn1)NC1CCCC1 | -0.186 |
| CCC(=O)Nc1ccc2c(c1)ncn2-c1ccc(OC)cc1 | 2.82 |
| CS(=O)(=O)N(CC(=O)Nc1ccc(F)c(F)c1)c1cccc([N+](=O)[O-])c1 | 0.348 |
| COC(=O)c1cc(-c2ccccc2)on1 | -1.87 |
| CCOC(=O)N1CCN(C(=O)CN(c2cc(C(F)(F)F)ccc2Cl)S(C)(=O)=O)CC1 | 0.421 |
| CC1=CCC(C(=O)O)C(C(=O)Nc2nc3ccc(S(C)(=O)=O)cc3s2)C1 (stereo not drawn) | 0.387 |
| NS(=O)(=O)c1ccc(NC(=S)NC(=O)c2ccco2)cc1 | -0.0865 |
| CC(=O)Nc1ccc(SCC(=O)c2cc(C)n(C)c2C)cc1 | -0.0734 |
| O=C(N/N=C/c1ccc2c(c1)OCO2)C1COc2ccccc2O1 (stereo not drawn) | 0.435 |
| O=c1c2ccccc2[nH]c(=S)n1CCC1=CCCCC1 | 0.577 |
